Screening results: PubChem BioAssay, Buhrlage Lab, Dana-Farber Cancer Institute and Novartis Institutes for BioMedical Research (Cambridge, Mass)
Most compounds without a hit are left out; they make up all but 13% or so of the library.
USP28 block: inhibitors of human USP28 deubiquitinase; Q96RU2; actives 3% (n = 47,000); inhibition, % at 25 µM; purified USP28, Ub-rhodamine cleavage fluorescence, 30 min
USP8 block: blocks human USP8 ubiquitin-rhodamine cleavage. P40818. purified USP8, Ub-rhodamine cleavage fluorescence, 30 min. inhibition, % at 20 µM. actives 4.2% (n = 47,000). AID 1645853
USP17 inh: human USP17-like deubiquitinase inhibition | purified USP17, Ub-rhodamine cleavage fluorescence, 3 h | A8MUK1 | actives 6.5% (n = 47,000) | inhibition, % at 50 µM | AID 1645855
USP7 inh: blocks human USP7 ubiquitin-rhodamine cleavage. Q93009. AID 1645854. purified USP7, Ub-rhodamine cleavage fluorescence. actives 0.3% (n = 47,000). inhibition, % at 20 µM
USP30 inh: inhibitors of human USP30 deubiquitinase; AID 1645860; inhibition, % at 25 µM; actives 5.3% (n = 47,000); purified USP30, Ub-rhodamine cleavage fluorescence; Q70CQ3
USP10 inh: human USP10 deubiquitinase inhibition | purified USP10, Ub-rhodamine fluorescence, 60 min | inhibition, % at 20 µM | actives 1.1% (n = 47,000) | AID 1645856
* = called active by the depositor; x = no result given. Cut-off read from the data, not from the text of the source: active = inhibition above about 30%; inactive = the rest.

SMILES | USP28 block | USP8 block | USP17 inh | USP7 inh | USP30 inh | USP10 inh
O=C(CSc1nc2ccccc2n1S(=O)(=O)c1ccc(Br)cc1)NCCc1ccccc1 | 16 | 1 | -30 | -4 | -96 | 5
Cc1ccc(C)c(NC(=O)c2c(C)sc3c(=O)n(C(C)C)cnc23)c1 | -2 | 8 | 44* | 6 | 45* | -7
O=S(=O)(c1ccccc1)n1nc(NCc2cccc(Cl)c2)nc1NCc1cccc(Cl)c1 | 2 | -20 | 0 | 11 | 11 | 13
Cc1ccc(NC(=O)CCc2ccc(S(=O)(=O)N3CCOCC3)cc2)c(O)c1 | -5 | 47* | -1 | -2 | -24 | -2
CCn1c(C(=O)Nc2cccc(C(C)=O)c2)cc2sc(Cl)cc21 | -58 | -59 | -25 | 0 | -471 | -4
COC1COC2(CCN(Cc3cccnc3)CC2)C1 (centres undefined) | -15 | -179 | -37 | -3 | -41 | -2
O=C1N(CC2CC2)CCN1c1ccc2c(c1)CCC2 | 34* | 18 | 11 | -3 | 20 | 0
O=C(NCc1ccc(F)cc1)c1cccc(Nc2nc3ccccc3n3cnnc23)c1 | 75* | 7 | 72* | 4 | 80* | 38*
O=C(O)CCCCCN1C(=O)CC(c2ccc(Cl)cc2)CC1=O | 32* | 55* | 76* | 1 | -73 | 12
Clc1cccc(-c2noc3ncnc(NCc4ccco4)c23)c1 | 24 | 18 | 18 | -23 | 37* | 4
O=C(NCCN1CCCCC1)C1CCN(c2cnc(N3CCCC3)nc2)CC1 | -16 | -2 | -44 | 0 | -77 | -3
COc1cc2c(c(OC)c1OC)-c1ccc(NCC(O)c3ccccc3)c(=O)cc1[C@@H](NC(C)=O)CC2 (some centres undefined) | -8 | -9 | -25 | -2 | -14 | -4
COc1ccc(C2CC(=O)Nc3nc(-c4ccccc4)[nH]c(=O)c32)cc1OC (centres undefined) | -3 | 16 | 18 | 4 | -7 | -1
COc1ccccc1-c1ccc(SCC(=O)Nc2ccc3c(c2)OCCO3)nn1 | 80* | -1 | 27 | 8 | 40* | 8
Cc1cc(C(F)(F)F)nc(-n2cc(-c3ccccc3)nn2)n1 | -5 | 2 | 35* | -2 | 13 | 1
Cc1ccc(CNC(=O)c2cccc(-c3nc(-c4ccccc4)no3)c2)o1 | -8 | 5 | -12 | -5 | 0 | 3
Cn1ccnc1CN1CCC([C@@H]2OC(C)(C)C3CC2[C@](C)(O)[C@@H](O)C3)CC1 (some centres undefined) | 16 | 0 | x | 4 | 32* | 5
CCOc1ccc(-c2[nH]ncc2CN2CCCC2c2cc(C)on2)cc1 (centres undefined) | -13 | 0 | -10 | -3 | -14 | 1
Cc1ccccc1CC(=O)Nc1nnc(C2CC2)s1 | -3 | 0 | 41* | 0 | 1 | 0
CCCCc1nc2sc3c(NCCN4CCOCC4)ncnc3c2c2c1CCC2 | 83* | -13 | -14 | -3 | -31 | 0
CC(OC(=O)c1cc(=O)[nH]c2ccccc12)C(=O)Nc1ccc(F)cc1Cl (centres undefined) | 19 | 18 | 45* | 8 | 12 | 11
O=C1CCSc2ccc(Cl)cc2N1Cc1cccc(F)c1 | 37* | 8 | 18 | -16 | 34* | 5
O=c1[nH]c(NC2CCN(Cc3nnnn3Cc3ccc4c(c3)OCO4)CC2)nc2c1CCCC2 | 8 | -1 | 0 | -4 | 38* | 0
Cc1nc(C2CCCN2CCn2cc(Br)cn2)no1 (centres undefined) | -10 | -14 | -12 | -2 | -31 | -4
Cc1ccc(NS(=O)(=O)c2cc(C(=O)NCc3ccco3)ccc2Cl)cc1C | 21 | 25 | 14 | 6 | 15 | 10
N#Cc1ccc(NC(=O)C2CC(=O)N(Cc3ccccc3)C2)cc1 (centres undefined) | -4 | -2 | -2 | -146 | -10 | -4
O=C(Cn1cnc2c(c1=O)CCN(Cc1ccccc1)C2)Nc1ccccc1Cl | -27 | -55 | -32 | -8 | -50 | -2
O=C(CCc1nnc2n(CCc3ccccc3)c(=O)c3ccccc3n12)NCc1ccccn1 | 9 | 11 | 7 | 1 | 17 | 0
COc1ccc(C)cc1NC(=O)N1CCC2(CC1)Nc1ccccc1-n1cccc12 | 14 | 13 | -2 | -83 | 11 | 11
